A selection: hits, their analogues and other compounds. The true share with any hit is near 0.46%.
CaV13 FRET inh: Disruptors of the CACNA1D IQ motif to Ca2+-dependent inactivation inhibitor domain association, primary screening, Förster resonance energy transfer in intact living …; HEK cells, CFP/YFP FRET ICDI-IQ, plate reader, 10 min; percent FRET-ratio fall versus neutral wells; inhibition, % at 12.3 µM; 340,000 compounds, 0.098% hits; AID 743397;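 active = mean replicate inhibition of at least 30% and at least 1% of replicates passing that level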
ERp5 block: blocks human ERp5 reductase activity on insulin; ERp5 insulin aggregation, absorbance 650 nm, 90 min; inhibition, % at 9.99 µM; 350,000 compounds, 0.05% hits; AID 651711;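 active = mean replicate inhibition above about 25%, with every replicate also reaching it, limit read from the data, passing the limit was not always enough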
PGC1a acetyl inh: lowers PGC1a acetylation signal in U2OS cells. AlphaScreen anti-acetyl-lysine; with virally co-expressed GCN5 acetyltransferase. inhibition, % at 15.6 µM. 350,000 compounds, 0.17% hits. AID 651687;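 active = every replicate shows inhibition of at least 40%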
PglD inh: inhibitors of Campylobacter jejuni PglD acetyltransferase; inhibition, % at 12.5 µM; AID 602405; purified PglD enzyme, DTNB colorimetric CoA detection; 360,000 compounds, 0.098% hits; in the data active = inhibition above about 16%, passing the limit was not always enough
ERAP1 inh: blocks human ERAP1 aminopeptidase activity; recombinant ERAP1, Leu-AMC fluorescence, 60 min; inhibition, % at 10.7 µM; 340,000 compounds, 0.15% hits; AID 652197;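 active = mean replicate inhibition of at least 30%, or all replicates individually reaching that 30% level; inactive = mean below 30% and not every replicate reaching it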
Target sequence (Q9NZ08 whole entry, looked up): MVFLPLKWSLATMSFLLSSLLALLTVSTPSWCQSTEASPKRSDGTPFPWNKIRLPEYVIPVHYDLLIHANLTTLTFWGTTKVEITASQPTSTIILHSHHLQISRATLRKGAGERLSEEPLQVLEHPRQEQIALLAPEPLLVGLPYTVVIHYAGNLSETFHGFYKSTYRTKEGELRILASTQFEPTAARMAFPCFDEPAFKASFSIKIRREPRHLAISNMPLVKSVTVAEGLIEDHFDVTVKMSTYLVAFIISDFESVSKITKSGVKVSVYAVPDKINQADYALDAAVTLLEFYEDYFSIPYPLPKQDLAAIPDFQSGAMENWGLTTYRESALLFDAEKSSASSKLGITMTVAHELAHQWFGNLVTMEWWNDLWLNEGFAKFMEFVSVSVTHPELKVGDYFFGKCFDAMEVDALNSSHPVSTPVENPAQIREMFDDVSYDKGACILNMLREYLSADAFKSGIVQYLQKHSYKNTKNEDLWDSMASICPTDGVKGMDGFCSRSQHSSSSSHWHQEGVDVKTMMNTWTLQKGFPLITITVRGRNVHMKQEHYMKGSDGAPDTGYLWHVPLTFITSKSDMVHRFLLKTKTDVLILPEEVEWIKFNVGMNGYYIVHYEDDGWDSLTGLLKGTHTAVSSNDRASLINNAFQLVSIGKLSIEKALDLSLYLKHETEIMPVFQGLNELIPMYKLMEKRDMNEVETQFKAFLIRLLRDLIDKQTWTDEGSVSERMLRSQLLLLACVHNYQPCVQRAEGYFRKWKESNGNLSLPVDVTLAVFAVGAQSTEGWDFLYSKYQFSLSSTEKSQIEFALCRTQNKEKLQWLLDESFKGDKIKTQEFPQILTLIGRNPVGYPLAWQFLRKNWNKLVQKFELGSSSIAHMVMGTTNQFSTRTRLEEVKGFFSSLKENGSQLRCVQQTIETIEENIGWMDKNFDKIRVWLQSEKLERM
PDI turbidity: blocks human protein disulfide isomerase activity; 350,000 compounds, 0.052% hits; inhibition, % at 10 µM; P07237; AID 588391; PDI insulin aggregation turbidity, A650, 90 min;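 active = mean inhibition across replicates of 30% or more, whatever share of single replicates reach that level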
Hits are given with their value; - = inactive; . = no result shown; + = active, no number; ! = not active in a repeat.

SMILES | CaV13 FRET inh | ERp5 block | PGC1a acetyl inh | PglD inh | ERAP1 inh | PDI turbidity
O=C(C[C@H]1C[C@H]2c3cc(NC(=O)Nc4ccccc4F)ccc3O[C@H]2[C@@H](CO)O1)NCC(F)(F)F | . | - | - | - | - | .
CC[N+]1(CC(O)COC2CC(C)CC(C)(C)C2)CCOCC1 (stereo not given) | - | - | - | - | 108 | -
COCc1cn(CC[C@H]2CC[C@@H](NC(=O)Nc3ccc4c(c3)OCO4)[C@@H](CO)O2)nn1 | . | - | - | - | - | .
c1ccc(-c2cn3nc4c(nc3n2)CCCC4)cc1 | 34 | . | - | . | . | -
O=C([C@@H]1[C@@H](CO)[C@@H]2Cn3c(ccc(C4=CCCCC4)c3=O)[C@H]1N2Cc1nccs1)N1CCOCC1 | . | - | . | - | - | .
COc1cc(CO)cc(I)c1O[C@H]1C=C(C(=O)NCCO)C[C@@H](NCc2ccccc2F)[C@@H]1O | . | - | - | - | - | .
Cc1cccn2c(=O)c3cc(C(=O)NCCc4ccccc4)c(=N)n(CC4CCCO4)c3nc12 (stereo not given) | - | - | - | - | - | -
COCC(=O)N1[C@@H]2CN(C(=O)NC(C)C)c3ccccc3[C@@H]2[C@@H]1CO | . | - | - | - | - | .
CCOc1ccc(-n2c(SCC(=O)Nc3nccs3)nnc2-c2ccoc2C)cc1 | 179 | - | - | - | - | -
CCN(CC)Cc1c(O)ccc2c([N+](=O)[O-])c(C)n(-c3ccc(OC)cc3)c12 | . | . | 46 | - | . | -
Cc1ccc(C)c(N2CCN(C(=O)c3cc4ccccc4oc3=O)CC2)c1 | - | - | - | - | - | .
COc1ccccc1-c1cc(C(F)(F)F)nc(S(=O)(=O)CCCC(=O)Nc2cc(C)on2)n1 | - | . | - | - | . | -
N#Cc1c2ccc(O)cc2n2ccccc12 | + | - | . | . | - | -
Cc1ccc(NC2=C/C(=N/S(=O)(=O)c3cccs3)c3ccccc3C2=O)cc1C | - | - | - | - | - | -
CC(C)NC(=O)N(C)C[C@H]1Oc2ncc(C#CC3(O)CCCC3)cc2C(=O)N([C@H](C)CO)C[C@H]1C | . | - | - | - | - | .
COCCn1c(=N)c(C(=O)NCc2ccco2)cc2c(=O)n3cc(C)ccc3nc21 | - | - | . | - | 66 | -
C[C@@H]1CCCCO[C@H](CN(C)C(=O)CCC(F)(F)F)[C@H](C)CN([C@H](C)CO)C(=O)c2cc(NS(=O)(=O)c3ccc(Cl)cc3)ccc2O1 | . | - | - | - | - | .
COC(=O)CS(=O)(=O)c1nnc([C@H](Cc2ccccc2)NC(=O)OC(C)(C)C)o1 | - | . | - | . | . | -
CCN(CC)CCNC(=O)c1sc2nc(-c3ccccc3)cn2c1C | 48 | - | - | - | - | .
O=C(O)C1C2CC3C(OC(=O)C31)C2Cl (stereo not given) | - | . | - | . | . | -
COc1ccc(C(=O)c2sc3nc(-c4ccc(OC)cc4)ccc3c2N)cc1 | 134 | - | . | . | - | -
COc1ccc(/C=N/NC(=O)c2ccc(NC(=O)c3cccc([N+](=O)[O-])c3)cc2)c(OC)c1 | - | - | 97 | . | - | -
CO[C@H]1CN(C)C(=O)c2cc(NC(=O)c3cccc(Oc4ccccc4)c3)ccc2OC[C@@H](C)NC[C@H]1C | . | . | - | . | . | .
COc1cc2sc3cc(NCC[C@@H]4CCCN4C)ccc3c(=O)c2cc1OC | 36 | - | - | - | - | -
COc1ccc(-[n+]2c(C)cc(/C=C3\Sc4ccccc4N3C)cc2C)cc1 | 34 | - | . | . | - | -
C[C@H](CO)N1C[C@H](C)[C@H](CN(C)S(=O)(=O)c2cn(C)cn2)OCCCC[C@H](C)Oc2ccc(NS(=O)(=O)c3cccs3)cc2C1=O | . | - | - | - | - | .
COc1cccc(-c2ccc(C3[C@@H]4CN(Cc5cccc(F)c5)C[C@H]3N4)cc2)c1 (stereo not given in full) | . | - | 97! | . | - | .
Cc1cc(N)c2cc(NC(=O)/C=C/c3ccccc3Cl)ccc2n1 | . | . | 80 | - | . | -
Cc1cc(-c2ccccc2)c2ccc(NC(=O)C(C)(C)C)nc2n1 | 45 | - | . | - | - | -
O=C(C[C@@H]1C[C@@H]2c3cc(NC(=O)Nc4ccccc4F)ccc3O[C@@H]2[C@@H](CO)O1)NCc1ccc(Oc2ccccc2)cc1 | . | - | 84 | - | - | .
